D3 ag = qHTS of D3 Dopamine Receptor Agonist: qHTS; max activation, %; hit rate 0.58% among 410,000; AID 652048, 2013; D3R DiscoveRx beta-arrestin cells, luminescence, 90 min; in the data active = max activation above about 30%
Target sequence (P35462 whole entry, looked up): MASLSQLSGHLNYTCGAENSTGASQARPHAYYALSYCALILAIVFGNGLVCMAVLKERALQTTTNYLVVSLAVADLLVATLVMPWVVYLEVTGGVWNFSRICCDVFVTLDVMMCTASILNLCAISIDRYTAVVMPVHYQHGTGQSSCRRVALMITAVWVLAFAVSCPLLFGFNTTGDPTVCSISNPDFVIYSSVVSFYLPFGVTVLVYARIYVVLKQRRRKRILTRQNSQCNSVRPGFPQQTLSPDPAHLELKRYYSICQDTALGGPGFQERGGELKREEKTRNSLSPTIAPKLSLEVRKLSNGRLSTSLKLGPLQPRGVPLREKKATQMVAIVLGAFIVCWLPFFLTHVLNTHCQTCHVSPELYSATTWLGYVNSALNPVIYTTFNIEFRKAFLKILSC
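Agonist mode: compounds and dopamine controls were applied to plated cells for 90 min at 37 degrees C after an overnight attachment at 1500 cells/well. Luminescent read-out followed 30 - 60 minutes at room temperature with DiscoveRx detection reagent.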
MCF10A rerep = A quantitative high throughput screen for small molecules that induce DNA re-replication in MCF 10a normal breast cells | MCF 10A DNA re-replication, Hoechst nuclear intensity, 48 h | Potency, µM (top dose mostly 46.1 µM), actives largely listed as activators | hit rate 2.9% among 350,000; also: nearly all actives have a fitted effect of over 50% in size
KB-V1 MDR tox = qHTS assay for MDR1-selective chemotherapeutics: Primary screen using the drug-selected MDR subline cells KB-V1; Potency, µM (top dose mostly 46.1 µM), actives largely listed as cytotoxic; hit rate 3.4% among 400,000; KB-V1 MDR cells viability, CellTiter-Glo, 72 h; also: nearly all actives have a fitted effect of over 60% in size
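Cytotoxicity toward P-gp-expressing KB-V1 cells was determined as loss of CellTiter-Glo luminescence after 72 h at 37 degrees C. Compounds were tested in quantitative HTS format across a concentration range, with curves fitted to normalized data.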
SW480 rerep = A quantitative high throughput screen for small molecules that induce DNA re-replication in SW480 colon adenocarcinoma cells | SW480 DNA re-replication, Hoechst DNA content imaging, 48 h | Potency, µM (titrated, usually from 46.1 µM), usual class: activators | hit rate 1.8% among 340,000 | AID 624297, 2012; also: nearly all actives have a fitted effect of over 55% in size
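Compounds, transferred as 23 nL by pin tool, were incubated with cells for 48 hr; DNA content per nucleus was then quantified by Hoechst staining and fluorescence plate imaging.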
KB-3-1 tox = qHTS assay for MDR1-selective chemotherapeutics: Primary screen using the parental adenocarcinoma cell KB-3-1. Potency, µM (highest dose often 46.1 µM), usual class: cytotoxic. hit rate 1.4% among 400,000. KB-3-1 viability, CellTiter-Glo ATP luminescence, 72 h; also: nearly all actives have a fitted effect of over 60% in size
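Cytotoxicity measured as CellTiter-Glo luminescence after 72 h at 37 C. Compound titrations were pinned onto drug-naive KB-3-1 parental adenocarcinoma cells grown in DMEM with 10% FBS, and normalized data fitted to concentration-response curves.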
DRD3 antagonist = qHTS of D3 Dopamine Receptor Antagonist: qHTS. D(3) dopamine receptor (Homo sapiens), P35462. D3R cells, DiscoveRx beta-arrestin luminescence, antagonist mode; stronger effect = lower value. max response, negative = inhibition, %. hit rate 2.5% among 360,000. AID 652054, 2013; in the data active = max response below about -50%; inconclusive = no clear call, values can overlap the other calls
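Cells expressing the human receptor were seeded at 1500 cells/well, incubated overnight at 37 degrees C in 5% CO2, then exposed to library compounds with dopamine controls for 90 minutes at 37 degrees C before luminescent detection.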
Hits are given with their value; n = inactive; u = inconclusive; x = no result given; ! = not confirmed by another sample; [ ] = remark or other dose. Rows were chosen to be rich in hits. Some 8.9% of all compounds tested hit in one or more screens of this group. Unless noted, calls follow the shape of the dose curve; as a rule, active = well fitted curve in the direction sought with a large enough effect; inconclusive = small, poorly fitted or top-dose-only effect, or another doubt; inactive = no such curve, though single readings can be large; an effect the other way counts as inactive or inconclusive.

SMILES | D3 ag | MCF10A rerep | KB-V1 MDR tox | SW480 rerep | KB-3-1 tox | DRD3 antagonist
Nc1ncnc2c1ncn2[C@@H]1O[C@H](COP(=O)(O)CP(=O)(O)O)[C@@H](O)[C@H]1O | n | n | 15µM | n | n | n
CC12CC[C@H]3[C@@H](CCC4(O)C[C@H](O)CCC34/C=N/NC(=O)c3ccccc3[N+](=O)[O-])C1(O)CCC2C1=CC(=O)OC1 (some centres not stated) | n | 16µM | u | n | 9.2µM | n
CC(C)(C)NCC(O)c1cc(Cl)c(N)c(C(F)(F)F)c1 (configuration not stated) | n | n | x | n | x | x
C=C1C(=O)OC2CC(C)C3C=CC(=O)C3(C)C(O)C12 (configuration not stated) | n | n | 3.7µM | u | 3.3µM | -75
C#CCOC(C(=O)OCCN(C)C)(c1ccccc1)c1ccccc1 | n | n | x | n | x | x
COc1ccc(/C=C2\SC(=O)N(CCn3cnnn3)C2=O)cc1 | n | n | n | u | n | n
CN1CCN(c2ccc(N)cc2Cl)CC1 | n | n | n | n | n | -60
CC12CCC3C4CCC(=O)C(O)=C4CCC3C1CCC2OC(=O)CCC1CCCC1 (configuration not stated) | x | n | x | n | x | x
C[C@]12CC[C@H](O)C[C@H]1CCC1C2CC[C@]2(C)[C@@H](c3ccc(=O)oc3)C[C@H]3O[C@]132 (some centres not stated) | x | 13µM | u | u | u | x
CCCNC(=O)N1[C@H]2CC[C@@H]1C(C(=O)OC)=C(c1cc3ccccc3s1)C2 | n | n | n | n | u | n
COc1cc([C@@H]2c3cc4c(cc3C[C@H]3COC(=O)[C@@H]32)OCO4)cc(OC)c1O | x | x | n | x | u | x
CO[C@H]1[C@@H](O)C[C@H](O[C@H]2[C@@H](O)C[C@H](O[C@H]3[C@@H](O)C[C@H](O[C@H]4CC[C@@]5(C)[C@H](CC[C@@H]6[C@@H]5C[C@@H](O)[C@]5(C)[C@@H](C7=CC(=O)OC7)CC[C@]65O)C4)O[C@@H]3C)O[C@@H]2C)O[C@@H]1C | n | x | x | x | x | x
CCCCn1c(=O)c(C(=O)Nc2ccccc2S(N)(=O)=O)c(O)c2ccccc21 | n | u | 16µM | n | n | n
Nc1c(C(=O)NCc2ccco2)c2nc3ccccc3nc2n1CCN1CCCCC1 | n | n | n | n | n | n
c1ccc(Cn2ccnc2)cc1 | n | n | n | n | n | n
C#CCOc1cc(C2C3=C(COC3=O)Nc3cc4c(cc32)OCO4)ccc1OC (configuration not stated) | n | u | u | 2.1µM | n | n
C[C@]12CC[C@H](O)C[C@H]1CC[C@@H]1[C@@H]2CC[C@]2(C)[C@@H](C3=CC(=O)OC3)CC[C@]12O | n | u | 1.5µM | u | 1.6µM | n
C=C1C(=O)OC2C1CCC(C)C1(O)C=CC(=O)C21C (configuration not stated) | n | u | u | u | u | n
CC(C)CC(NC(=O)C1CCCCC1)C(=O)N1CCC2(CC1)OCCO2 (configuration not stated) | n | n | 10µM | n | n | n
O=C(O)CCCC[C@@H]1SC[C@@H]2NC(=O)N[C@@H]21 | n | n | n | n | n | n
Cc1ccc(CNC(=O)CCCn2c(=O)c3sccc3n(CC(=O)Nc3c(C)cccc3C)c2=O)cc1 | n | x | x | x | x | x
Cc1nnc(NC(=O)c2cccn(Cc3ccccc3F)c2=O)s1 | n | x | n | x | n | x
CC(C)c1cccc(C(C)C)c1OCCn1ccnc1 | n | n | 23µM | u | n | n
CCCCCn1c(=O)c(C(=O)NCc2ccco2)c(O)c2ccccc21 | n | n | 21µM | n | n | n
C[C@H]1[C@@H](OS(=O)(=O)O)C[C@@H]2C[C@H]([C@@H](O)c3cc(=O)[nH]c(=O)[nH]3)NC3=NC[C@H]1N32 | n | u | 2.1µM | u | 1µM | n
SMILES | D3 ag | MCF10A rerep | KB-V1 MDR tox | SW480 rerep | KB-3-1 tox | DRD3 antagonist
CC(Cc1ccccc1Sc1ccc(O)cc1)N(C)C (configuration not stated) | n | n | n | n[9.22 µM] | u | -52
COC1C(O)C(C)OC(OC2CCC3(C)C(CCC4C3C(O)CC3(C)C(C5=CC(=O)OC5)CCC43O)C2)C1O (configuration not stated) | n | 0.26µM | 0.18µM | 1.3µM | 0.21µM | n
c1ccc(C(OCCN2CCN(c3ncccn3)CC2)c2ccccc2)cc1 | n | u | n | n | n | -116
CCCC(=O)Nc1ccc(N2CCN(CC)CC2)c(Cl)c1 | n | n | u | n | n | n
COc1cccc(-n2c(-c3ccoc3)nc3ccccc3c2=O)c1 | n | n | 15µM | n | n | n
CCCCCCCCn1sccc1=O | n | 21µM | n | 10µM | u | -81
COC(=O)C1=C(c2c(C)noc2C)C[C@@H]2CC[C@H]1N2C(=O)N1CCCC1 | 58 | n | u | n | n | n
Cc1nnc2n1-c1sc(CCc3ccc(CC(C)C)cc3)cc1C(c1ccccc1Cl)=NC2C (configuration not stated) | n | x | x | x | x | x
CCCCn1c(=O)c(C(=O)NCc2ccccc2)c(O)c2ccccc21 | n | n | n | n | n | n
C=C1C(=O)O[C@H]2C[C@@H](C)[C@@H]3C=CC(=O)[C@@]3(C)C[C@H]12 | n | 2.9µM | u | u | u | -66
COC1/C=C/C=C(\C)Cc2cc(O)c(Cl)c(c2)N(C)C(=O)CC(OC(=O)C(C)C)C2(C)OC2C(C)C2CC1(O)NC(=O)O2 (configuration not stated) | n | u | 0.73µM | u | u | n
CCNC(=O)[C@H]1O[C@@H](n2cnc3c(N)ncnc32)[C@H](O)[C@@H]1O | n | n | n | n | n | n
Cc1ccc(/C=C/C(=O)C2C(=O)c3ccccc3C2=O)cc1 | n | u | n | n | u | n
COC(=O)C1=C(c2cc3ccccc3s2)C[C@@H]2CC[C@H]1N2C(=O)N1CCC(O)CC1 | n | n | n | n | u | n
CCOC(=O)Cn1c(-c2ccccc2)ccc(C#N)c1=O | n | n | n | u | n | n
C=C1C(=O)O[C@H]2[C@H]1[C@H](OC(=O)CC(=O)O[C@@H]1C[C@@H](C)[C@@H]3C=CC(=O)[C@@]3(C)[C@H]3OC(=O)C(=C)[C@H]13)C[C@@H](C)[C@H]1C=CC(=O)[C@]12C | n | 2.3µM | n | n | n | n
O=C1C[C@@H]2OCC=C3CN4CC[C@]56c7ccccc7N1[C@@H]5[C@@H]2[C@H]3C[C@H]46 (tested in a mixture with another compound) | x | x | x | n | x | x
CC1(C)CC2CC(C)(CN2S(=O)(=O)c2cccc(C(=O)OCC(=O)NC(N)=O)c2)C1 (configuration not stated) | n | n | n | u | n | n
Cc1cc(OCC(=O)N2CCN(CCc3ccncc3)CC2)cc(C)c1Cl | n | x | n | x | n | x
COC1CC(=C(c2cccs2)c2cccs2)C[N+](C)(C)C1 (configuration not stated) | n | n | x | n | x | x
COC(=O)C1=C(c2cc3ccccc3s2)C[C@@H]2CC[C@H]1N2C(=O)NCc1ccc(F)cc1 | n | u | n | n | n | -56
CCCCCCCCc1ccc(O)cc1 | x | n | n | n | u | x
CCCCCn1c(=O)c(C(=O)Nc2nc(CC(=O)OCC)cs2)c(O)c2ccccc21 | n | n | 6.5µM | n | n | n
ClCCN(CCCl)c1ccc(/C=C/c2sc3ccccc3[n+]2CCCCI)cc1 | x | x | n | x | u | x
c1ccc(C2(N3CCCC3)CCCCC2)cc1 | n | n | x | n | x | x
